bCat KO growth = beta-catenin-lacking colon tumor cell growth suppression; HCT116 beta-catenin knockout viability, CellTiter-Glo, 60 h; active compounds read low; viability, % at 10 µM; 140,000 compounds, 1.5% hits; AID 818;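 active means viability at or under a set limit, the compound median less 4 SD, cut at about 6% in these data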;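 further: 0% = Hyamine 1622 control at 20 µM and 100% = untreated cell control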
L major viab = reduces viability of Leishmania major promastigotes. resazurin fluorescence viability. 200,000 compounds, 9% hits. inhibition, % at 10 µM; in the data active means inhibition above about 50%;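 further: promastigotes grown with compound for 44 hours at 28 °C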
Autophagy mod = alters autophagy in cells | MEF GFP-LC3 puncta imaging; test concentration mostly 10 µM | calls only at 10 µM (by protocol) | 190,000 compounds, 0.98% hits;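 active means percentage of spot-positive cells more than 3 SD above its plate mean, without a fluorescence outlier flag or 80% toxicity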;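 further: spot-positive cell cutoff set from DMSO-treated cells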
Insulin prom inh = TRM-6 insulin promoter activity inhibition; 130,000 compounds, 0.9% hits; TRM-6 cells (human fetal islet line), insulin promoter-eGFP reporter, imaging; reporter expression induced with tamoxifen; inhibition, % at 2 µM;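 active means inhibition above the mean plus 3 SD, with well images judged a real hit on visual review, cut at about 60% in these data, passing the limit was not always enough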
PTEN del growth = suppresses growth of cells with PTEN deletion. viability, % at 10 µM. AID 827. 140,000 compounds, 1.2% hits. HCT116 PTEN-null viability, CellTiter-Glo, 60 h; active compounds read low;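 active means viability at or below a set limit, 4 SD under the median of all tested compounds, cut at about 3.7% in these data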;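 further: PTEN knockout HCT116 line with beta catenin targeted HCT116 as companion control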
Ins promoter up = MIN6 insulin promoter up-regulation. MIN6 insulin promoter-GFP reporter, high-content imaging; active compounds read high. AID 1625. 190,000 compounds, 0.3% hits. z-score at 5 µM;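 active means z-score above 3 at 5 µM with at least 500 cells counted in the well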
* marks the source's active call; other numbers are inactive results; i = inactive; ? = inconclusive; . = no result given; + = active, no number. Compounds with a hit are over-represented: about 9.6% of the library has one in this group of screens.

SMILES | bCat KO growth | L major viab | Autophagy mod | Insulin prom inh | PTEN del growth | Ins promoter up
Cc1cc(C)c(C)c(S(=O)(=O)N2CCN(C)CC2)c1C | . | -5 | + | -17 | . | -0.78
COc1cccc2c1C(=O)c1c(O)c3c(c(O)c1C2=O)C[C@@](O)(C(C)=O)C[C@@H]3O[C@H]1C[C@H](N)[C@H](O)[C@H](C)O1 | 0.8* | 100* | i | -355 | 0.8* | .
O=c1ccccn1CCOc1ccccc1Cl | 91 | -8 | i | 0 | 95 | 0.36
CCN(CC)S(=O)(=O)c1ccc(OC)c(NC(=S)Nc2ccc(C)c(C)c2)c1 | 89 | 62* | i | 0 | 91 | -0.72
Cc1ccc(C(=O)CNc2nc3c(c(=O)[nH]c(=O)n3C)n2Cc2ccccc2)cc1 | 85 | 25 | i | . | 89 | -0.38
COC(=O)CCC(=O)N1CCOCCOCCOCC1 | . | -3 | i | . | . | 0.38
CC1(C)CC(=O)C2=C(C1)NC1=C(C(=O)c3ccccc31)C2c1ccc(Cl)cc1 (configuration not stated) | 33 | 60* | i | . | 14 | -0.08
C=CCNC(=O)c1onc(CSc2cccc(Cl)c2)c1C(=O)O | 97 | -11 | i | 24 | 99 | -0.29
CCCCNCCOCCOc1ccc(Cl)cc1Br | 57 | 100* | i | -100 | 56 | -1.1
CC1CC(C)CN(C(=O)c2ccncc2)C1 (configuration not stated) | 100 | -3 | i | 17 | 99 | .
COc1ccc(Cl)cc1NC(=O)CCN1CCN(C)CC1 | 88 | 0 | i | -19 | 98 | .
Cc1cc(C)c2c(N)c(C(=O)NC3CCCC3)sc2n1 | . | 22 | i | . | . | -0.41
CCOc1ccc2nc(N/C(N)=N/C(=S)Nc3cccc(OC)c3)nc(C)c2c1 | . | . | . | . | . | -2.8
CC1CCc2nc(/C(C#N)=C/c3ccncc3)sc2C1 (configuration not stated) | . | 53* | i | . | . | 0.68
Cc1ccc(NC2=C/C(=N/S(=O)(=O)c3cccs3)c3ccccc3C2=O)cc1C | 85 | 82* | i | -54 | 88 | 0.43
CCCCCCOC(=O)C[N+](C)(C)CCOC1CC2CCC1(C)C2(C)C (configuration not stated) | 34 | 100* | i | -27 | 30 | ?
COc1ccc(C(=O)/C=C/Nc2ccc(S(=O)(=O)Nc3ncccn3)cc2)cc1 | 96 | -6 | i | . | 103 | 0.13
Cn1cccc1Cc1nnc(SCC(=O)Nc2cccc(Cl)c2)n1-c1ccc(F)cc1 | 52 | 62* | i | . | 44 | 0.26
Cc1ccccc1CSc1nc2n(n1)C(c1cccs1)C1=C(CCCC1=O)N2 (configuration not stated) | 32 | 58* | i | 0 | 28 | 0.83
O=C(Nc1ccc2ccccc2c1)c1cccc(F)c1 | . | . | . | . | . | 0.25
COC(=O)C1=C(C)Nc2nc3ccccc3n2C1c1cc(OC)c(OC)c(OC)c1 (configuration not stated) | . | . | . | . | . | -0.06
COc1ccc([N+](=O)[O-])cc1C(=O)Nc1ccc(Cc2ccncc2)cc1 | . | 1 | i | . | . | -0.56
O=C(Nc1cccnc1)c1ccc(Oc2ccccc2)cc1 | 83 | 90* | i | -15 | 91 | -0.16
CNC(=O)Cn1c(C)cc(=O)c2cccc(C)c21 | . | . | . | . | . | 0
CCCCNC(=O)C1CC(=O)N(C2CCCCC2)C1 (configuration not stated) | 88 | 19 | i | -3 | 99 | 3*
SMILES | bCat KO growth | L major viab | Autophagy mod | Insulin prom inh | PTEN del growth | Ins promoter up
O=C(CN(C(=O)CNC(=O)c1cccs1)c1ccc2c(c1)OCCO2)NC1CCCC1 | 102 | 5 | i | 4 | 95 | 0.52
COc1cc(C(=O)N2CCN(c3ccccc3OC)CC2)c([N+](=O)[O-])cc1OC | . | -1 | i | -35 | . | .
CN(C)C(=O)CSCc1c(Cl)cccc1Cl | 96 | 14 | i | -34 | 99 | -0.24
COc1ccc(NC(=O)CCCn2c(=O)c3sccc3n(Cc3ccccc3)c2=O)cc1 | 11 | 6 | i | -17 | 0.8* | 0.26
COc1ccc(NC(=O)Cc2ccc(Cl)c(Cl)c2)cn1 | . | 5 | i | 17 | . | -1.1
CCOC(=O)c1ccc(NC(=S)NCCCN2CCN(C3CCCCC3)CC2)cc1 | . | 53* | i | -41 | . | -0.35
CCOc1ccc(/C=C/[N+](=O)[O-])c2ccccc12 | 2.0* | 100* | i | 11 | 1.8* | -0.3
Cc1ccc(/C=C2/SC(=S)N(CCCC(=O)Nc3ccc(O)cc3)C2=O)cc1 | . | 16 | i | . | . | -0.56
COc1ccc(CN(C2CCCC2)S(=O)(=O)c2ccc(-n3cnnn3)cc2)cc1OC | 78 | 12 | i | 53 | 71 | .
CCN(CC)C(=O)C(C)OC(=O)COc1ccc(Cl)cc1Cl (configuration not stated) | 94 | 58* | i | -39 | 91 | 0.23
Cc1cc(C)nc(N2CCCC(C(=O)Nc3nnc(C(C)(C)C)s3)C2)n1 (configuration not stated) | . | -3 | i | . | . | 0.25
CCOC(=O)C1=C(N)n2c(s/c(=C/c3ccccc3)c2=O)=C(C(=O)OCC)C1c1ccccc1 (configuration not stated) | 34 | -1 | i | 3 | 53 | -0.29
CCOC(=O)C(NC(=O)Nc1ccc(F)cc1F)(Oc1ccc(F)cc1)C(F)(F)F (configuration not stated) | 97 | -2 | i | -71 | 100 | -0.04
CCC(=O)N1CCc2cc(S(=O)(=O)NCCC(=O)N3CCN(Cc4ccccc4)CC3)ccc21 | 88 | 1 | i | -6 | 85 | -1
CCOc1ncccc1C(=O)OCC(=O)N(CC)c1ccccc1 | . | 1 | + | -73 | . | 0.11
CCOc1cc(C2c3c(oc4cc(C)c(Cl)cc4c3=O)C(=O)N2Cc2ccco2)ccc1O (configuration not stated) | 49 | 5 | + | 7 | 34 | -0.1
CCOc1ccc(C(c2c(C)[nH][nH]c2=O)c2c(C)[nH][nH]c2=O)cc1OC | 93 | 20 | i | 39 | 92 | 0.54
Nc1nc(-c2ccccn2)nc(N)c1Cc1ccccc1F | . | 95* | i | -7 | . | -0.55
COc1cc(/C=C(\C#N)c2nc3ccccc3s2)ccc1OCC(=O)Nc1ccccc1 | 48 | 21 | i | -162 | 20 | 1.1
COc1ccc(NCc2nnc(SCC(=O)Nc3nc(-c4ccccc4)cs3)n2-c2ccccc2)cc1 | 1.3* | 24 | i | 12 | 1.8* | -1.6
C=CCN(CC=C)CCCOc1ccc(Br)cc1Cl | . | 51* | i | -53 | . | -0.39
C=CCn1c(N)cc(=O)nc1SCC(=O)N1CCN(c2ccc(F)cc2)CC1 | 86 | -5 | i | 0 | 94 | 0.1
COc1cc(-c2nc(-c3ccc4c(c3)-c3ccccc3S4(=O)=O)c(-c3ccccc3)[nH]2)cc(OC)c1O | 41 | 91* | i | 37 | 23 | -2.5
CN1C(CC(=O)Nc2ccc(Cl)cc2Cl)c2ccccc2CC1(C)C (configuration not stated) | . | . | . | . | . | -0.83
CCc1nc(C)cn1S(=O)(=O)c1cc(C)c(OC)cc1C | 97 | 33 | i | . | 90 | -0.91
Cc1nn(-c2ccccc2)c2c1C(=O)N(Cc1ccccc1)C(=O)C(C)(C)C2 | 84 | 84* | i | -37 | 82 | -0.37
CCNc1nc(NCC)nc(SCCOC(=O)c2ccccc2)n1 | 92 | 55* | i | 72 | 93 | .
O=C(O)COc1ccc(Cl)cc1CO | 95 | -7 | i | 25 | 91 | -0.05
